Source: PubChem BioAssay AID1159580 (chemical genetic matrix, 2015)
“And” between values parts separate entries of the source, which are not always exact repeats. Equal entries are not always repeated. Among all 5,500 compounds or so, about 2,000 (36%) were called active. About 18% were inconclusive and are not listed. Rule as the data show it: active = normalized growth mostly below about 0.91 (no sharp cut-off); inconclusive = no clear call, values can overlap the other calls; inactive = mostly above about 0.92. Some of the results follow.

Assay: chemical genetic growth profiling, strain panel (AID 1159580);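 also: tested at 20 µM; growth read once vehicle control cultures reached saturation at 30 °C; 1 = growth at the plate median or of vehicle wells; lower values mean less growth of the strain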
Conditions: S. cerevisiae deletion strains, growth OD

Measured: normalized growth

Cc1ccc(/C(=C\CN2CCCC2)c2ccccn2)cc1
inactive: locus YAL013W, strain DEP1, stronger effect = lower value 1.01 | locus YAL021C, strain ccr4, stronger effect = lower value 0.99 | locus YAL026C, strain drs2, stronger effect = lower value 0.992 | locus YAL030W, strain snc1, stronger effect = lower value 1.03 | locus YAL040C, strain CLN3, stronger effect = lower value 1.02 | locus YBL061C, strain skt5, stronger effect = lower value 1.02 | locus YBR009C, strain hhf1, stronger effect = lower value 0.971 | locus YBR021W, strain FUR4, stronger effect = lower value 1 | locus YBR023C, strain chs3, stronger effect = lower value 1.01 | locus YBR171W, strain sec66, stronger effect = lower value 1.02 | locus YBR229C, strain ROT2, stronger effect = lower value 1.01 | locus YBR231C, strain swc5, stronger effect = lower value 1.04 | locus YBR279W, strain paf1, stronger effect = lower value 0.991 | locus YCL011C, strain gbp2, stronger effect = lower value 0.99 | locus YCL016C, strain dcc1, stronger effect = lower value 0.975 | locus YCL029C, strain bik1, stronger effect = lower value 1 | locus YCL061C, strain MRC1 (second series), stronger effect = lower value 0.99 | locus YCL061C, strain MRC1, stronger effect = lower value 1.02 | locus YCL069W, strain vba3, stronger effect = lower value 1.01 | locus YCR088W, strain abp1, stronger effect = lower value 1.02 | locus YDL005C, strain med2, stronger effect = lower value 1.01 | locus YDL035C, strain GPR1, stronger effect = lower value 1.02 | locus YDL040C, strain nat1, stronger effect = lower value 1.01 | locus YDL074C, strain BRE1, stronger effect = lower value 1.01 | locus YDL101C, strain DUN1, stronger effect = lower value 1.01 | locus YDL134C, strain PPH21, stronger effect = lower value 1.01 | locus YDL185W, strain tfp1, stronger effect = lower value 1.01 | locus YDL192W, strain arf1, stronger effect = lower value 1 | locus YDR001C, strain nth1, stronger effect = lower value 1 | locus YDR069C, strain doa4, stronger effect = lower value 1.02 | locus YDR101C, strain arx1, stronger effect = lower value 0.997 | locus YDR137W, strain rgp1, stronger effect = lower value 0.993 | locus YDR150W, strain NUM1, stronger effect = lower value 1.02 | locus YDR159W, strain sac3, stronger effect = lower value 0.933 | locus YDR162C, strain NBP2, stronger effect = lower value 1.01 | locus YDR195W, strain ref2 0.993 | locus YDR297W, strain sur2, stronger effect = lower value 1.02 | locus YDR318W, strain mcm21, stronger effect = lower value 0.995 | locus YDR334W, strain swr1, stronger effect = lower value 0.991 | locus YDR335W, strain msn5, stronger effect = lower value 1.01 | locus YDR363W, strain ESC2, stronger effect = lower value 0.965 | locus YDR388W, stronger effect = lower value 0.998 | locus YDR392W, strain spt3, stronger effect = lower value 0.927 | locus YDR502C, strain sam2, stronger effect = lower value 0.995 | locus YEL003W, strain gim4, stronger effect = lower value 1.04 | locus YEL037C, strain rad23, stronger effect = lower value 1.01 | locus YEL061C, strain CIN8 (second series), stronger effect = lower value 1.01 | locus YEL061C, strain CIN8, stronger effect = lower value 1.01 | locus YER002W, strain NOP16, stronger effect = lower value 1 | locus YER015W, strain faa2, stronger effect = lower value 1.01 | locus YER016W, strain bim1, stronger effect = lower value 0.995 | locus YER110C, stronger effect = lower value 0.995 | locus YER111C, strain swi4, stronger effect = lower value 1 | locus YER155C, strain BEM2 (second series), stronger effect = lower value 1.05 | locus YER155C, strain BEM2, stronger effect = lower value 1 | locus YER167W, strain BCK2, stronger effect = lower value 1.01 | locus YFR010W, strain ubp6, stronger effect = lower value 1.01 | locus YGL078C, strain dbp3, stronger effect = lower value 0.993 | locus YGL086W, strain mad1, stronger effect = lower value 0.996 | locus YGL167C, strain pmr1, stronger effect = lower value 1.01 | locus YGL173C, strain kem1, stronger effect = lower value 1.04 | locus YGL227W, strain vid30, stronger effect = lower value 1.01 | locus YGL240W, strain doc1, stronger effect = lower value 1.03 | locus YGL248W, strain PDE1, stronger effect = lower value 1 | locus YGL253W, strain hxk2, stronger effect = lower value 0.98 | locus YGR078C, strain PAC10, stronger effect = lower value 1.01 and 0.984 | locus YGR135W, strain pre9, stronger effect = lower value 0.997 | locus YGR229C, strain SMI1, stronger effect = lower value 1.01 and 0.973 | locus YGR252W, strain gcn5, stronger effect = lower value 0.98 | locus YHR013C, strain ard1, stronger effect = lower value 0.999 | locus YHR027C, strain rpn1, stronger effect = lower value 1.01 | locus YHR030C, strain SLT2, stronger effect = lower value 1.02 and 0.995 | locus YHR079C, strain IRE1 (second series), stronger effect = lower value 0.998 | locus YHR079C, strain IRE1, stronger effect = lower value 1.02 | locus YHR094C, strain hxt1, stronger effect = lower value 0.999 | locus YHR129C, strain ARP1, stronger effect = lower value 1.01 | locus YHR142W, strain chs7, stronger effect = lower value 1.01 | locus YHR200W, strain rpn10, stronger effect = lower value 1 | locus YIL066C, strain RNR3, stronger effect = lower value 1.02 | locus YIL073C, strain SPO22, stronger effect = lower value 1.01 | locus YIL125W, strain kgd1, stronger effect = lower value 1 | locus YIR030C, strain dcg1, stronger effect = lower value 0.995 | locus YJL092W, strain hpr5, stronger effect = lower value 1.02 | locus YJL095W, strain BCK1 (second series), stronger effect = lower value 1.03 | locus YJL095W, strain BCK1, stronger effect = lower value 0.997 and 1.01 | locus YJL115W, strain asf1, stronger effect = lower value 1 | locus YJL129C, strain trk1, stronger effect = lower value 1.03 | locus YJL134W, strain LCB3, stronger effect = lower value 1.01 | locus YJL154C, strain vps35, stronger effect = lower value 1.01 | locus YJL164C, strain tpk1, stronger effect = lower value 0.979 | locus YJL166W, strain qcr8, stronger effect = lower value 1.04 | locus YJL168C, strain set2, stronger effect = lower value 1 | locus YJL187C, strain SWE1 (second series), stronger effect = lower value 1.02 | locus YJL187C, strain SWE1, stronger effect = lower value 1.02 | locus YJR043C, strain POL32, stronger effect = lower value 0.991 | locus YJR066W, strain TOR1, stronger effect = lower value 0.955
